High-throughput results deposited in PubChem BioAssay by National Center for Advancing Translational Sciences (NCATS).
FEN1 inh = inhibitors of human flap endonuclease 1. Recombinant FEN1 flap cleavage, fluorescence, 15 min. P39748. Potency, µM (top dose mostly 114 µM), for the others: top-dose activity change, negative = inhibition, hits mostly inhibitors. 390,000 compounds, 0.35% hits; further: potency means the concentration at half of the fitted maximal effect; on the % scale 0 is the no-effect control and ±100 the full control effect; nearly all actives have a fitted effect of over 65% in size
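With each library titrated from low to high concentration, compounds met 10 nM FEN1 for 15 min at room temperature before 50 nM substrate was added; readings at 0 and 15 min fed four-parameter Hill curve fits.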
PI5P4Ka inh = PI5P4K alpha (human) kinase inhibition; 330,000 compounds, 1.2% hits; max response, %; PI5P4Kalpha enzyme, ADP-Glo luminescence, 60 min; hits give low values; active means max response of -50% or lower; inconclusive means between -30% and -50%; inactive means -30% or higher; further: value at the top dose of about 77 µM; on the % scale 0 is the no-effect control and ±100 the full control effect
Target sequence (P48426 whole entry, looked up): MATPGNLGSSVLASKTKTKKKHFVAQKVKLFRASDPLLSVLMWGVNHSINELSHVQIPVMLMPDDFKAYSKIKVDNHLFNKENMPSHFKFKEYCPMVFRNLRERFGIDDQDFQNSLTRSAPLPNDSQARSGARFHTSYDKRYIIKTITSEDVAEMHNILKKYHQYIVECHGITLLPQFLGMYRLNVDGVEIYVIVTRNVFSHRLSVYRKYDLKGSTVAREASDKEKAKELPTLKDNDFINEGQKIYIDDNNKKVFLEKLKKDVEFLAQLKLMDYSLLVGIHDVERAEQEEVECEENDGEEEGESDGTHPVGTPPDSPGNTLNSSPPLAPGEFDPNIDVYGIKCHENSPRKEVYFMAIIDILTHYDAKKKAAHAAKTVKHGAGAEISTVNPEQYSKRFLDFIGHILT
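Single end-point luminescence (ADP-Glo) quantified ADP from PI5P4Kalpha turnover; ATP 5 microM final, 1 h at RT, 0.1% CHAPS and 0.28 mM EGTA in HEPES pH 7.4.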
PLK1 PBD inh = PLK1 (human) polo-box domain binding inhibition; P53350; Plk1 PBD binding of FITC phosphopeptide, fluorescence polarization; Potency, µM, without a hit: max response, negative = inhibition, actives largely listed as inhibitors; 360,000 compounds, 2.8% hits; AID 720504; further: potency means the concentration at half of the fitted maximal effect; series mostly up to about 57 µM; on the % scale 0 is the no-effect control and ±100 the full control effect; nearly all actives have a fitted effect of over 65% in size
VDR inhibitor = blocks the human vitamin D receptor. AID 504847. 400,000 compounds, 0.93% hits. P11473. VDR-SRC2-3 peptide fluorescence polarization, 2 h. Potency, µM, without a hit: max response, negative = inhibition, most hits filed as inhibitors; further: potency means the concentration at half of the fitted maximal effect; on the % scale 0 is the no-effect control and ±100 the full control effect
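Signal is fluorescence polarization, reporting how far test compounds block the interaction of VDR with the SRC2-3 coregulator peptide after a 2 h room-temperature incubation.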
WRN helicase inh-1 = blocks human WRN helicase; Potency, µM (top dose mostly 114 µM), without a hit: at the highest dose activity change, negative = inhibition, hits mostly inhibitors; AID 651768; WRN helicase unwinding, fluorescent forked duplex, kinetic; Q14191; 360,000 compounds, 0.46% hits; further: potency means the concentration at half of the fitted maximal effect; on the % scale 0 is the no-effect control and ±100 the full control effect; nearly all actives have a fitted effect of over 55% in size
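Enzyme (20 nM final) and test compound sit together 15 min at room temperature before substrate addition. Substrate is a single-forked duplex oligonucleotide (100 nM) labelled with fluorophore and quencher, with 2 mM ATP; helicase unwinding raises red fluorescence, read kinetically.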
TCR act = T cell receptor activation; 330,000 tested, under 10 active; AID 504894; Potency, µM (series often up to 9.22 µM), for the others: at the highest dose activation of IL-2 secretion, hits mostly activators; primary human leukocytes, anti-CD3, IL-2 HTRF, 48 h; further: % of control where 0% means no effect
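1) Mix primary human leukocytes, a-CD3 beads and compound. 2) Incubate 48 hr. 3) Add HTRF IL-2 reagents (a-IL-2-K, a-IL-2-d2).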
WRN helicase inh-2 = confirmation of human WRN helicase inhibitors. shares compounds with WRN helicase inh-1. WRN helicase DNA unwinding, fluorescence kinetic. Potency, µM (series often up to 57.1 µM), inactives show top-dose activity, negative = inhibition, hits mostly inhibitors. 610 compounds, 63% hits; further: potency means the concentration at half of the fitted maximal effect; nearly all actives have a fitted effect of over 65% in size
TO displacement = DNA binding via thiazole orange displacement. shares compounds with WRN helicase inh-1. thiazole orange DNA binding displacement, fluorescence. Potency, µM (series often up to 57.1 µM), for the others: top-dose activity change, negative = inhibition, hits mostly inhibitors. 610 compounds, 10% hits. AID 720499;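 further: drop in dye fluorescence marks compound binding to DNA; potency means the concentration at half of the fitted maximal effect; on the % scale 0 is the no-effect control and ±100 the full control effect; nearly all actives have a fitted effect of over 60% in size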
BLM helicase inh = counter-screen for WRN helicase inhibitors: human BLM helicase inhibition; 610 compounds, 60% hits; Potency, µM (highest dose often 57.1 µM), for the others: at the top dose activity change, negative = inhibition, actives largely listed as inhibitors; shares compounds with WRN helicase inh-1; Recombinant BLM helicase DNA unwinding, red fluorescence; AID 720503; further: potency means the concentration at half of the fitted maximal effect; nearly all actives have a fitted effect of over 60% in size
* hit, by the source's call; ? = inconclusive; . = no result given; [ ] = remark or other dose. In the library only some 3.7% were active in any assay of this set; here they are far more common. Unless noted, the call rests on the fitted dose curve; in most records, active means well fitted curve in the direction sought with a large enough effect; inconclusive means small, poorly fitted or top-dose-only effect, or another doubt; inactive means no such curve, though single readings can be large; an effect the other way counts as inactive or inconclusive.

SMILES	FEN1 inh	PI5P4Ka inh	PLK1 PBD inh	VDR inhibitor	WRN helicase inh-1	TCR act	WRN helicase inh-2	TO displacement	BLM helicase inh
c1ccc(CC2CCN(c3ncnc4sccc34)CC2)cc1	-7%	-5	0%	-4%	-2%	-6%	.	.	.
CCC(=O)c1ccc(CCCCCC(=O)O)s1	3%	-3	-19%	5%	?	3%	22µM*	3%	22µM*
O=c1cc(N2CCNCC2)nc2sc(-c3ccncc3)nn12	.	.	.	.	.	.	6.1µM*	6.8µM*	1.2µM*
CCn1c(CSc2nc3ccccc3s2)nnc1SCC(=O)c1ccc(O)c(O)c1	-10%	.	-14%	7%	?	0%	1.4µM*	27µM*	?
COc1cccc(C2/C(=C(/O)c3ccc4c(c3)CC(C)O4)C(=O)C(=O)N2CCCn2ccnc2)c1 (stereo unspecified)	-2%	7	-10%	8%	-10%	-3%	.	.	.
COc1ccc(-n2ncc(C(=O)NCCc3ccsc3)c2C2CCN(C(=O)OC(C)(C)C)CC2)cc1	2%	.	.	12%	.	.	.	.	.
Cc1ccc(-c2[nH]c(-c3ccc(C(=O)O)cc3)nc2-c2ccccc2)cc1	-7%	2	?	-9%	?	-3%	24µM*	-28%	?
Cc1noc(/C=C/c2ccco2)c1S(=O)(=O)N1CCC(C(=O)Nc2ccc(F)c(Cl)c2)CC1	-6%	.	.	-4%	.	.	.	.	.
O=C(NCc1cccs1)c1ccc2c(=O)n3nc(Nc4ccccc4)sc3nc2c1	12%	.	.	19%	.	.	19µM*	158%	3.4µM*
CCOC(=O)c1ccc(Nc2c(-c3cccc(O)c3)nc3nc[nH]n23)cc1	11%	.	.	7%	.	.	.	.	.
Cc1nc2ccc(C(=O)O)cc2c2c1CC(C)S2 (stereo unspecified)	?	-7	?	-10%	32µM*	1%	19µM*	-18%	?
O=C(CCN1C(=O)/C(=C/c2ccccc2F)SC1=S)NCCCN1CCOCC1	1%	0	-15%	-15%	-10%	-1%	.	.	.
O=C(N/N=C/c1ccc(-c2ccccc2[N+](=O)[O-])o1)c1cncc(Br)c1	-13%	-28	-18%	?	-35%	1%[46.1 µM]	.	.	.
CN(C)c1ncc(C2=C(Cl)C(=O)C(N3CCCC3)=C(Cl)C2=O)s1	50µM*	.	7.5µM*	28µM*	9.5µM*	2%	?	?	7.6µM*
CC(=O)NC(Cc1ccc(O)cc1)C(=O)NCC(N)C(=O)c1ccccc1 (stereo unspecified)	9%	.	.	.	.	.	.	.	.
CC(C)OC(=O)CSc1nnc(-c2ccco2)n1N	0%	2	-2%	7%	-3%	1%	.	.	.
CCOc1ccccc1NC(=O)NC(CC)c1c(-n2cccc2)sc2c1CCN(C)C2 (stereo unspecified)	13%	.	.	6%	.	.	.	.	.
CCOc1cccc(C=NNc2ccc(S(=O)(=O)Nc3ccccc3C(=O)O)cc2[N+](=O)[O-])c1O	-31%	?	?	-9%	-8%	0%[46.1 µM]	.	.	.
CCCN(CCC)C(=O)Cn1nnc2sc(-c3ccccc3)cc2c1=O	2%	.	.	-1%	.	.	.	.	.
COC(=O)c1ccc(C(=O)OC)c(NC(=O)CSc2n[nH]c(N)n2)c1	12%	-17	-6%	2%	7%	-5%	.	.	.
COc1ccc(NC(=O)/C(C#N)=C\c2ccc(OCc3ccc(C(=O)O)cc3)c(OC)c2)cc1	?	1	?	-7%	35µM*	-4%	-27%	?	?
O=C(N/N=C/c1ccc(-c2ccc(S(=O)(=O)Nc3ncccn3)cc2)o1)c1cc2ccccc2cc1O	16µM*	-84*	27µM*	3%	8.9µM*	-5%	6.8µM*	?	15µM*
Cc1oc(-c2ccc(Cl)cc2)nc1CSc1nnc(C)n2c1cc1sccc12	9%	.	.	2%	.	.	.	.	.
CCN1/C(=C/c2ccc3cc(C)ccc3[n+]2C)Sc2ccc3sccc3c21	?	-24	-13%	-1%	89µM*	14%	0.34µM*	0.22µM*	0.68µM*
COC(=O)c1cc(=O)n(CCc2ccccc2F)c(=Nc2ccc(F)c(Cl)c2)s1	1%	-6	-3%	-5%	-4%	7%	.	.	.
SMILES	FEN1 inh	PI5P4Ka inh	PLK1 PBD inh	VDR inhibitor	WRN helicase inh-1	TCR act	WRN helicase inh-2	TO displacement	BLM helicase inh
CCOc1ccc(-c2cc(C(=O)NCc3ccccc3)c3c(-c4ccc(CC)cc4)[nH]nc3n2)cc1	24%	.	.	0%	.	.	.	.	.
CC1=C([N+](=O)[O-])C(c2ccc3c(c2)OCO3)N(C)C(=O)N1C (stereo unspecified)	-8%	?	8.4µM*	?	?	0%	-6%	-1%	-13%
COC(=O)c1ccccc1NC(=O)CCS(=O)(=O)c1ccc(Br)cc1	?	?	12µM*	?	25µM*	-5%	9.6µM*	-8%	2.4µM*
O=C(Nc1nncs1)c1cc(-c2ccco2)nc2ccccc12	-17%	?	?	-4%	32µM*	3%	?	-9%	?
COc1ccc(-c2nnc(Nc3nc4c(OC)cccc4s3)o2)cc1	?	.	?	-5%	45µM*	-5%	9.6µM*	-14%	7.6µM*
O=c1ccc2c(OCCCCOc3ccccc3)c3ccoc3cc2o1	.	.	.	2%	.	.	.	.	.
Cc1ccc(-n2ncc3c(N4CCN(Cc5ccccc5)CC4)ncnc32)cc1Cl	-4%	.	.	13%	.	.	.	.	.
O=C(O)c1cccc(N2C(=O)c3cc([N+](=O)[O-])cc4cc([N+](=O)[O-])cc(c34)C2=O)c1	20µM*	-73*	8.4µM*	56µM*	40µM*	7%	27µM*	-26%	?
Cc1cc(O)c(Oc2cc(C)cc(O)c2O)c(O)c1	50µM*	?	?	-21%	28µM*	5%	19µM*	-7%	22µM*
Nc1cc(=O)[nH]c(SCC(=O)Nc2cc(S(=O)(=O)N3CCOCC3)ccc2Cl)n1	50%	-2	3%	-22%	-7%[57.1 µM]	1%	.	.	.
COc1ccc(-c2cn3cccnc3n2)cc1NC(=O)Nc1cc(C)ccc1C	-16%	.	.	3%	.	.	15µM*	-8%	6.8µM*
